VP16 counter – VP16 counterscreen qHTS for inhibitors of ROR gamma transcriptional activity. Drosophila S2 Gal4-VP16 UAS-luciferase, luminescence, 20 h. Potency, µM (titrated, usually from 53.6 µM), most hits filed as inhibitors. 310,000 tested, 3.5% active. AID 2546, 2010;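 also: Gal4-VP16 expression switched on by copper sulfate through the metallothionein promoter; nearly all actives have a fitted effect of over 50% in size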
IL1B secr inh – qHTS for Inhibitors of Inflammasome Signaling: IL-1-beta AlphaLISA Primary Screen | THP-1 LPS/ATP IL-1B secretion, AlphaLISA, 16 h; active compounds read low | activity change, % at 57.5 µM | 360,000 tested, 4.7% active; in the data active = activity change below about -50%; inconclusive = mostly about -30% to -49%
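THP-1 cells pretreated 1 hr with compounds (up to 57.5 uM final), then stimulated with LPS (250 ng/mL final) plus ATP (1.25 mM final); secreted IL-1B measured by AlphaLISA after 16 hr, decreased signal indicating inhibition.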
DT40 TDP1 no CPT – qHTS for Inhibitors of human tyrosyl-DNA phosphodiesterase 1 (TDP1): qHTS in cells in absence of CPT. DT40 Tdp1-/- hTDP1 cells, no CPT, ATP luminescence, 48 h. Potency, µM (top dose mostly 46.2 µM), actives largely listed as inhibitors. 420,000 tested, 15% active; also: nearly all actives have a fitted effect of over 55% in size
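Chicken DT40 Tdp1-/- cells complemented with human TDP1, screened without camptothecin (DMSO vehicle only), 400 cells/well. Compounds pin-transferred, cells incubated at 37 °C for at least 48 hr. Growth read as ATP-dependent luminescence (CellTiter-Glo, 30 min at RT).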
RORgamma inh – qHTS for inhibitors of ROR gamma transcriptional activity; Nuclear receptor ROR-gamma (Mus musculus), P51450; Drosophila S2 Gal4-RORgamma UAS-luciferase reporter, 20 h; Potency, µM (highest dose often 53.6 µM), usual class: inhibitors; 310,000 tested, 5.4% active; also: nearly all actives have a fitted effect of over 60% in size
Target sequence (P51450 whole entry, looked up, the tested form may be a part): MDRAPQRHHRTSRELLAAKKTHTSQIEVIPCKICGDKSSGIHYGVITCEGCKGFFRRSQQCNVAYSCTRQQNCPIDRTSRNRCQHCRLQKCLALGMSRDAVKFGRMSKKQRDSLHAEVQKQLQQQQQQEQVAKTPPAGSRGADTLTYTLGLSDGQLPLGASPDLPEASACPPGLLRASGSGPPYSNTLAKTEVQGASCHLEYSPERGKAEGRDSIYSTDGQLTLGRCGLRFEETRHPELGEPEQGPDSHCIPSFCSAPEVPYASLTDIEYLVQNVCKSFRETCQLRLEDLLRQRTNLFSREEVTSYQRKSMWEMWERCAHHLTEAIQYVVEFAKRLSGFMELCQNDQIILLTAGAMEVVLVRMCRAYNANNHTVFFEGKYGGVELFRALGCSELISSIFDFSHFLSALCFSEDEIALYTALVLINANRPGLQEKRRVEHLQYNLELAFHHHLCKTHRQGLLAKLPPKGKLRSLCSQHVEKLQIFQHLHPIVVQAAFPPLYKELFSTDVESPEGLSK
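In this cell-based reporter format, copper sulfate (700 uM final) drives Gal4–ROR gamma fusion expression from a metallothionein promoter in Drosophila Schneider cells; compounds preincubated 1 hr, reporter read after 20 hr at ambient temperature.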
TDP1 cell CPT – qHTS for Inhibitors of human tyrosyl-DNA phosphodiesterase 1 (TDP1): qHTS in cells in presence of CPT. chicken DT40 Tdp1-/-;hTDP1 cells + 20 nM CPT, ATP luminescence, 48 h. Potency, µM (doses to about 46.2 µM), most hits filed as inhibitors. 420,000 tested, 12% active; also: nearly all actives have a fitted effect of over 55% in size
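Chicken DT40 Tdp1-/- cells stably complemented with human TDP1 were seeded at 400 cells/well in medium containing 20 nM camptothecin, exposed to pin-transferred compounds, and grown at 37 °C for at least 48 hr. Viability was read as ATP luminescence.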
ELG1 DNA repair – qHTS screen for small molecules that inhibit ELG1-dependent DNA repair in human embryonic kidney (HEK293T) cells expressing luciferase-tagged ELG1. Potency, µM (doses to about 46.1 µM), hits mostly inhibitors. HEK293T ELG1-luciferase reporter, luminescence, 16 h; DNA damage induced by 5-fluorouridine. 330,000 tested, 2.3% active; also: nearly all actives have a fitted effect of over 55% in size
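Cells (2,000 per well) received 5-fluorouridine plus test compound or DMSO and were incubated 16 hr at 37 °C, 5% CO2. Luciferase activity was read by luminescence 30 min after ONE-Glo addition; signal suppression marked inhibition of damage-induced ELG1 function.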
Each line names hits and unclear results; the compound was inactive in the other large screens. Compounds with a hit are over-represented: about 21% of the library has one in this group of screens. Unless noted, calls follow the shape of the dose curve; as a rule, active = well fitted curve in the direction sought with a large enough effect; inconclusive = small, poorly fitted or top-dose-only effect, or another doubt; inactive = no such curve, though single readings can be large; an effect the other way counts as inactive or inconclusive.

COc1ccc(Br)cc1C1CC(=O)N2CN(C)CSC2=C1C#N (stereo unspecified)	DT40 TDP1 no CPT inconclusive, RORgamma inh 16µM, TDP1 cell CPT inconclusive
CCOC(=O)N1CCN(C(=O)Cc2ccsc2)CC1	TDP1 cell CPT inconclusive, ELG1 DNA repair inconclusive
CCOC(=O)C1CCCN(Cc2nc(N)nc(Nc3ccccc3)n2)C1 (stereo unspecified)	DT40 TDP1 no CPT 18µM, TDP1 cell CPT inconclusive
Cc1ccc2c(C)c(C(=O)N(C)C(C)c3ccncn3)oc2c1C (stereo unspecified)	none
Cc1ccc2onc(CC(=O)N3CCN(c4cc(Cl)ccc4C)CC3)c2c1	DT40 TDP1 no CPT 16µM, TDP1 cell CPT inconclusive (no result: VP16 counter, IL1B secr inh, RORgamma inh, ELG1 DNA repair)
Cc1oc(-c2cccc(Cl)c2)nc1CS(=O)(=O)CC(=O)NCc1ccccc1Cl	DT40 TDP1 no CPT inconclusive (no result: VP16 counter, IL1B secr inh, RORgamma inh, ELG1 DNA repair)
Cc1[nH]c2ccccc2c1C(c1ccccn1)N1CCCC1 (stereo unspecified)	DT40 TDP1 no CPT 16.4µM, TDP1 cell CPT inconclusive
CCc1ccc(NC(=O)CN(C(=O)N2CCN(CC)CC2)S(=O)(=O)c2ccc(C)cc2)cc1	IL1B secr inh -55.4 (no result: VP16 counter, RORgamma inh)
COc1ccc(NC(=O)c2oc3ccccc3c2NC(=O)c2ccco2)c(OC)c1	DT40 TDP1 no CPT inconclusive, TDP1 cell CPT 6.3µM, ELG1 DNA repair inconclusive
CC(=O)NC(Cc1c[nH]c2ccccc12)C(=O)N1CCN(S(=O)(=O)c2ccccc2)CC1 (stereo unspecified)	none (no result: VP16 counter, RORgamma inh)
COc1ccc(OCc2cc(C(=O)NCC(C)Oc3cccnc3)no2)c(Cl)c1 (stereo unspecified)	DT40 TDP1 no CPT inconclusive, RORgamma inh inconclusive, TDP1 cell CPT inconclusive
O=C(COc1ccccc1CNCc1ccccc1)Nc1ccccc1	DT40 TDP1 no CPT 17.8µM, RORgamma inh inconclusive, TDP1 cell CPT inconclusive
COC(=O)c1nn(-c2ccc3c(c2)CCN3C(C)=O)cc1O	VP16 counter 8.9µM, DT40 TDP1 no CPT inconclusive, RORgamma inh 7.1µM, TDP1 cell CPT inconclusive
CCc1cc2c(=O)c(-c3nc4ccccc4n3C)coc2c(CN2CCC(C)CC2)c1O	DT40 TDP1 no CPT 6.5µM, TDP1 cell CPT inconclusive
O=C(Cn1ncc2c3ccccc3n(Cc3cccc(Cl)c3)c2c1=O)NCCCN1CCCCC1	none (no result: VP16 counter, IL1B secr inh, RORgamma inh, ELG1 DNA repair)
CC(NC(=O)c1cc(S(=O)(=O)N2CCCC2)ccc1Cl)c1ccccn1 (stereo unspecified)	none (no result: VP16 counter, RORgamma inh)
S=c1[nH]c2ccc3ccccc3c2[nH]1	ELG1 DNA repair inconclusive
O=C1c2ccccc2NC2(CCCC2)N1O	DT40 TDP1 no CPT inconclusive
COc1cc(C(C)=O)ccc1OCC(=O)NCCCn1nc(C)cc1C	DT40 TDP1 no CPT inconclusive, ELG1 DNA repair inconclusive (no result: VP16 counter, RORgamma inh)
CCc1ccccc1N1CC23C=CC(O2)C(C(=O)OCC(C)C)C3C1=O (stereo unspecified)	none
COc1cc(C2=NOC(C(=O)NCc3ccc(F)cc3)C2)cc(OC)c1OC (stereo unspecified)	DT40 TDP1 no CPT 0.58µM, TDP1 cell CPT 0.82µM, ELG1 DNA repair inconclusive
CC1(C)OC2OC(C3COC(=O)O3)C(OC(=O)c3ccccc3)C2O1 (stereo unspecified)	none (no result: VP16 counter, RORgamma inh, ELG1 DNA repair)
OCCNc1nc(-c2ccccc2)c2cc(Br)ccc2n1	DT40 TDP1 no CPT inconclusive, RORgamma inh inconclusive, TDP1 cell CPT inconclusive
Cn1nnnc1SCCCNCc1cccc(OCc2ccc(F)cc2)c1	DT40 TDP1 no CPT 23µM, TDP1 cell CPT inconclusive (no result: VP16 counter, IL1B secr inh, RORgamma inh, ELG1 DNA repair)

High-throughput results as filed in PubChem BioAssay.
